Targets with a hit are over-represented here; the source holds about 7,900 in all. About 0.6% of all pairs of compound and target were hits.
Assays:
Test in all cases: log2 fold change, soluble protein after heating vs DMSO (PISA); higher = thermal stabilisation; K562 cells, 10 uM, 30 min; active = over 0.2 and 3.5 SD of the protein, either way, in both replicates (recomputed)
[1] = compound: C[C@@H](Oc1cc(-c2cnn(C3CCNCC3)c2)cnc1N)c1c(Cl)ccc(F)c1Cl [crizotinib]
Summary of the method: (§1)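 K562 cells at 2×10^6 cells/mL were treated with 10 μM compound for 30 min. Aliquots were heated for 3 min across 48°C-58°C, pooled, and extracted in PBS with 0.5% NP-40 at 4°C; soluble protein was the supernatant after 21,000xg for 90 min. Soluble protein was quantified by TMTpro 16plex LC-MS/MS with channel sums equalised, and reported as log2 fold change in thermal stability against DMSO controls, with values from duplicates.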

[2] = compound: C[C@H](C1=CC=C(C=C1)C(=O)NC2=C3C=CNC3=NC=C2)N
Summary of the method: as §1

[3] = compound: C[C@H](Nc1ncnc2nc[nH]c12)c1cc2cccc(Cl)c2c(=O)n1-c1ccccc1 [duvelisib]
Summary of the method: as §1

[4] = compound: Cc1cc(Nc2cc(CN3CCOCC3)c3nc(C)c(Cc4ccc(Cl)cc4F)n3n2)n[nH]1 [gandotinib]
Summary of the method: as §1

[5] = compound: Cc1cc(Nc2cc(N3CCN(C)CC3)nc(Sc3ccc(NC(=O)C4CC4)cc3)n2)n[nH]1 [tozasertib]
Summary of the method: as §1

[6] = compound: Cc1cc(SCc2sc(-c3ccc(C(F)(F)F)cc3)nc2C)ccc1OCC(=O)O
Summary of the method: as §1

[7] = compound: Cc1ccc(-n2nc(C(C)(C)C)cc2NC(=O)Nc2ccc(OCCN3CCOCC3)c3ccccc23)cc1 [doramapimod]
Summary of the method: as §1

[8] = compound: Cc1cccc(CC(=O)N2CCc3c2ccc(-c2cn(C)c4ncnc(N)c24)c3F)n1
Summary of the method: as §1

[9] = compound: Cc1nc(Nc2ncc(C(=O)Nc3c(C)cccc3Cl)s2)cc(N2CCN(CCO)CC2)n1 [dasatinib]
Summary of the method: as §1

[10] = compound: Cn1cc(-c2ccc3c(c2)CCN3C(=O)Cc2cccc(C(F)(F)F)c2)c2c(N)ncnc21
Summary of the method: as §1

[11] = compound: Cc1ccc(C(=O)N(CCCN)[C@@H](c2nc3cc(Cl)ccc3c(=O)n2Cc2ccccc2)C(C)C)cc1 [ispinesib]
Summary of the method: as §1

[12] = compound: Cc1ccc(NC(=O)c2ccc(CN3CC[C@H](N(C)C)C3)c(C(F)(F)F)c2)cc1Nc1nccc(-c2cncnc2)n1 [bafetinib]
Summary of the method: as §1

[13] = compound: Cn1cc(-c2ccc3nnc(C(F)(F)c4ccc5ncccc5c4)n3n2)cn1
Summary of the method: as §1

[14] = compound: Cn1cncc1[C@@](N)(c1ccc(Cl)cc1)c1ccc2c(c1)c(-c1cccc(Cl)c1)cc(=O)n2C [tipifarnib]
Summary of the method: as §1

[15] = compound: FC(F)(F)c1ccc(/C=C/c2nc(COc3ccc(CCCCn4ccnn4)cc3)co2)cc1 [mubritinib]
Summary of the method: as §1

[16] = compound: CS(=O)(=O)c1ccc(-c2cnc(N)c(C(=O)Nc3ccccc3)n2)cc1
Summary of the method: as §1

[17] = compound: C[C@@H]1COCCN1C2=NC(=NC(=C2)C3(CC3)S(=O)(=O)C)C4=C5C=CNC5=CC=C4
Summary of the method: as §1

[18] = compound: Cc1cn(-c2cc(NC(=O)c3ccc(C)c(Nc4nccc(-c5cccnc5)n4)c3)cc(C(F)(F)F)c2)cn1 [nilotinib]
Summary of the method: as §1

[19] = compound: Cc1nc(Nc2n[nH]c3c2CN(C(=O)N[C@H](CN(C)C)c2ccccc2)C3(C)C)c2sccc2n1
Summary of the method: as §1

[20] = compound: Cc1ncc(-c2ccnc(Nc3ccc(S(C)(=O)=O)cc3)n2)n1C(C)C
Summary of the method: as §1

Measured: log2 fold change

PUM1 (UniProt Q14671)
inactive: [1] -0.079 | [2] -0.362 | [3] -0.187 | [4] 0.207 | [5] 0.019 | [6] 0.203 | [7] 0.041 | [8] -0.202 | [9] -0.207 | [10] 0.229

PCF11 (UniProt O94913)
Chain of UniProt O94913 (O94913 whole entry, looked up): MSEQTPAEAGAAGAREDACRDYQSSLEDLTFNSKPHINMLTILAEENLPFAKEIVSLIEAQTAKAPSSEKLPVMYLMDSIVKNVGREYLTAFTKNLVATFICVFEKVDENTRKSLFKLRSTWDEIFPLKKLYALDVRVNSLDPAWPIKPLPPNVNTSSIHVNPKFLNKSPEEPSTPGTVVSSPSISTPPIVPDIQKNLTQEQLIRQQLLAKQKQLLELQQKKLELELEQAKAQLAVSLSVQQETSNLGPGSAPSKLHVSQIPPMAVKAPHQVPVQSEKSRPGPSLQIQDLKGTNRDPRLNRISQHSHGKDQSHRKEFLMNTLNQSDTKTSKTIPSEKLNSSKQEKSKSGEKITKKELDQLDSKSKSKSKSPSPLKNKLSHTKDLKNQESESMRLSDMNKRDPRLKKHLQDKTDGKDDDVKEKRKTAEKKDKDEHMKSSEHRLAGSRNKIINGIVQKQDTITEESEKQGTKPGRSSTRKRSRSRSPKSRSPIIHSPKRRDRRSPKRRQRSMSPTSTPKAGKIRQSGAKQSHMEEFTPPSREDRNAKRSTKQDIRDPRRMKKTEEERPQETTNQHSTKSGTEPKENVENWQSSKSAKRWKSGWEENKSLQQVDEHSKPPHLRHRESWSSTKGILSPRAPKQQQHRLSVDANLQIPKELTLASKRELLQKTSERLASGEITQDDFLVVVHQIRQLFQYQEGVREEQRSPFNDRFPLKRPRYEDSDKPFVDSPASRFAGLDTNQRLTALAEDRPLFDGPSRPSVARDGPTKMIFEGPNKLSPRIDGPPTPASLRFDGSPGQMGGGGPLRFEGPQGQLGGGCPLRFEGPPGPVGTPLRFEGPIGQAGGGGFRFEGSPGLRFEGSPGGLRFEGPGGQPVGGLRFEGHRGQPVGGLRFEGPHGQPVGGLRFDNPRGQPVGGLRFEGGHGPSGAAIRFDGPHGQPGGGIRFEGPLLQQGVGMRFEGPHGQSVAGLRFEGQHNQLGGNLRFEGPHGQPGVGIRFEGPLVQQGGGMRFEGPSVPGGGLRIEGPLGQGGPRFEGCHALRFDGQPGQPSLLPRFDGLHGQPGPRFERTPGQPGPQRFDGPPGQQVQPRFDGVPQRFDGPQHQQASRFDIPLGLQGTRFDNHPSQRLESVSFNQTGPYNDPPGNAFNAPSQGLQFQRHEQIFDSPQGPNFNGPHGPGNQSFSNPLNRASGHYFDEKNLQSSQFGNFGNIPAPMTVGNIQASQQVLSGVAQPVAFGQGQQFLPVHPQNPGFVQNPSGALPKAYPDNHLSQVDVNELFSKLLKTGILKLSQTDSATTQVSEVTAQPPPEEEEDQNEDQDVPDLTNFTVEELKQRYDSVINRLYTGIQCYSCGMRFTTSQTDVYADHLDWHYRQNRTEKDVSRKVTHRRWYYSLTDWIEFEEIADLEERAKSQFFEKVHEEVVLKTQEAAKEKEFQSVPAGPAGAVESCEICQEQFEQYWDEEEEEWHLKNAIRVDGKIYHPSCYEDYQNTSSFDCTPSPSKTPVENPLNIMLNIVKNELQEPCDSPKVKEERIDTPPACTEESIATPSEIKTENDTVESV
inactive: [1] -0.137 | [2] 0.211 | [4] -0.149 | [7] 0.051 | [11] -0.533 | [12] -0.099 | [8] 0.078 | [10] -0.095 | [13] 0.007 | [14] 0.168 | [15] 0.179

PPP2R5C isoform 2 (UniProt Q13362)
inactive: [1] 0.243 | [7] 0.052 | [11] 0.023 | [12] 0.046 | [13] 0.037 | [15] -0.057

PPP1R12C (UniProt Q9BZL4)
Chain of UniProt Q9BZL4 (Q9BZL4 whole entry, looked up): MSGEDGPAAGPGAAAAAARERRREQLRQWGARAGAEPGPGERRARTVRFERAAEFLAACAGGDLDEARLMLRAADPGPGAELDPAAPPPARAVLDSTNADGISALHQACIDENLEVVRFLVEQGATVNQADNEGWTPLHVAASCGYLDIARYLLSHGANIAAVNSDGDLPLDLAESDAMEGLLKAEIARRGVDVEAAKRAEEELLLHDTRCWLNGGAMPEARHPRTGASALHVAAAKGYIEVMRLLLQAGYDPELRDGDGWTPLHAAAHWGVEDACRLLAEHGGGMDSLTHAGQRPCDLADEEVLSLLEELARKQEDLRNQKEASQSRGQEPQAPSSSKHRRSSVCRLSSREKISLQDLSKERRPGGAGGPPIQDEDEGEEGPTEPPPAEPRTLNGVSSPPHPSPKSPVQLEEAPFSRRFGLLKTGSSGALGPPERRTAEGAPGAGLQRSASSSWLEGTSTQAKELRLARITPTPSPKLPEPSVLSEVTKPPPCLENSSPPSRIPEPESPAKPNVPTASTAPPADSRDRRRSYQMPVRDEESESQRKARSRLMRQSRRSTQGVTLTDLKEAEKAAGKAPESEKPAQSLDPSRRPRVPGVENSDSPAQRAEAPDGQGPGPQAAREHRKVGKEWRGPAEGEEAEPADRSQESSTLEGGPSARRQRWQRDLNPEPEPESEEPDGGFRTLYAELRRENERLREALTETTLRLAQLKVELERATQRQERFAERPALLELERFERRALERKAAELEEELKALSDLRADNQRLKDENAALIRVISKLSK
inactive: [16] -0.016 | [17] -0.198 | [3] -0.011 | [4] -0.001 | [5] 0.091 | [6] 0.018 | [11] -0.009 | [12] -0.085 | [18] 0.069 | [19] -0.26 | [9] -0.065 | [20] -0.213 | [13] -0.018 | [14] -0.219 | [15] -0.118
active: [8] 0.612

PRR14L (UniProt Q5THK1)
Chain of UniProt Q5THK1 (Q5THK1 whole entry, looked up): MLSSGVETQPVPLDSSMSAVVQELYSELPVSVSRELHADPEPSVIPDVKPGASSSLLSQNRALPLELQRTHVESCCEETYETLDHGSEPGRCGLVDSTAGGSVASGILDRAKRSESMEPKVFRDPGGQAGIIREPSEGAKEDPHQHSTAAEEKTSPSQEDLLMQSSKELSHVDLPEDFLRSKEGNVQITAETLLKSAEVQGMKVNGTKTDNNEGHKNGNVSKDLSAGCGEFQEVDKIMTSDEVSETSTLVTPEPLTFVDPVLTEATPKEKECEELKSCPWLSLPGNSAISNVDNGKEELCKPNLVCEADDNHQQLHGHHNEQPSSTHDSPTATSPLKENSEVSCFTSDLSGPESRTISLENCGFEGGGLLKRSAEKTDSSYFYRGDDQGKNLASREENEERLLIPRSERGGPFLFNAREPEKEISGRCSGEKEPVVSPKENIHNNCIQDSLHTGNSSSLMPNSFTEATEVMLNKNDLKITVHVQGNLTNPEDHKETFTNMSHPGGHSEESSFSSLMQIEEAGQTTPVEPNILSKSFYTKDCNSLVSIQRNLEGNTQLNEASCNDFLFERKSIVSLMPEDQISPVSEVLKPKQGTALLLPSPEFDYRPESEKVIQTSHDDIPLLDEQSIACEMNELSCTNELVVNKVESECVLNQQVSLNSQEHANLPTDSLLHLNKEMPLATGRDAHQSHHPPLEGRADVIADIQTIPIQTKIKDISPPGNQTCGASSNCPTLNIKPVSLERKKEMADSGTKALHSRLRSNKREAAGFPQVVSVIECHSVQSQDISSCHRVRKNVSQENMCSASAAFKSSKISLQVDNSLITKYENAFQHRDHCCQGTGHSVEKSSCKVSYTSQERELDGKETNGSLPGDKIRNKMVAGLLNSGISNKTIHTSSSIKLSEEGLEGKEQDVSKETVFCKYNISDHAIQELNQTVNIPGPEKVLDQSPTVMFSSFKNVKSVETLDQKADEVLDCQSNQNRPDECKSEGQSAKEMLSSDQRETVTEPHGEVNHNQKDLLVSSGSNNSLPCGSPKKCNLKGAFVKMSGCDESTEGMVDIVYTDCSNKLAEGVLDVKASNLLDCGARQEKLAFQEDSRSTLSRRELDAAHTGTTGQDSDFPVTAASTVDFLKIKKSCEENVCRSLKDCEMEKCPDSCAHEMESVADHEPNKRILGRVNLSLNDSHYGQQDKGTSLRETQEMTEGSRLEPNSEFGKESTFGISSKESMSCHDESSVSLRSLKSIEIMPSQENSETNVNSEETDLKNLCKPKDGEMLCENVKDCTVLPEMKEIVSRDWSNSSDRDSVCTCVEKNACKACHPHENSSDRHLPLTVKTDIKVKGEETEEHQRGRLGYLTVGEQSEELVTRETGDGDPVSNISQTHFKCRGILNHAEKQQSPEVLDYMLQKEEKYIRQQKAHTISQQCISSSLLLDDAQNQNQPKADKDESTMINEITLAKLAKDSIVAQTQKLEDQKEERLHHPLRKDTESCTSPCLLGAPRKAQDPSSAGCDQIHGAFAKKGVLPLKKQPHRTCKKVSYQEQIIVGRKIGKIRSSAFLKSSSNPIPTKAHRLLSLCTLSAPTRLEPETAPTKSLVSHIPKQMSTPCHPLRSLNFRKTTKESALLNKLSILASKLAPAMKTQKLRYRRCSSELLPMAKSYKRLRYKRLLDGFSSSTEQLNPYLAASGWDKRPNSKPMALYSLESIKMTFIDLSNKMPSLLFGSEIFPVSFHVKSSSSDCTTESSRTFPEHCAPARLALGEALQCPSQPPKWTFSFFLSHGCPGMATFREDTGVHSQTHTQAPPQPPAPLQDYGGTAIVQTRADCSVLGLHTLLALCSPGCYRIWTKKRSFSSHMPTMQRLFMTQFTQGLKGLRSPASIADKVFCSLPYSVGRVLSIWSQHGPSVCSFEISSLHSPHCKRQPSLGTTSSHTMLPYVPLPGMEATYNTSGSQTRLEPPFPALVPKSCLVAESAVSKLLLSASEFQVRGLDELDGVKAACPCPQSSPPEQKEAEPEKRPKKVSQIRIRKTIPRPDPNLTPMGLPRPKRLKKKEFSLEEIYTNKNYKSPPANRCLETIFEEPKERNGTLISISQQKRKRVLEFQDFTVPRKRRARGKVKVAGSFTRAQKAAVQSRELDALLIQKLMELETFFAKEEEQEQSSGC
inactive: [2] -0.072 | [4] -0.084 | [5] -0.247 | [8] -0.156 | [18] -0.027 | [19] -0.044 | [20] -0.007 | [10] 0.019 | [14] -0.039

POLB (UniProt P06746)
inactive: [16] -0.078 | [17] -0.003 | [2] 0.036 | [3] -0.178 | [4] 0.081 | [5] 0.077 | [6] -0.045 | [11] -0.1 | [8] -0.081 | [18] -0.103 | [19] -0.134 | [9] -0.04 | [20] 0.009 | [10] 0.143 | [13] -0.133 | [14] 0.043

PSMD8 (UniProt K7EK21)
inactive: [2] 0.485 | [10] -0.216

PSMA3 (UniProt H0YJ03)
inactive: [1] 0.081 | [2] 0.099 | [3] 0.092 | [5] -0.049 | [6] -0.07 | [7] 0.072 | [11] -0.213 | [9] 0.133 | [10] 0.036 | [13] -0.017 | [14] 0.02

PMVK (UniProt Q15126)
Chain of UniProt Q15126 (Q15126 whole entry, looked up): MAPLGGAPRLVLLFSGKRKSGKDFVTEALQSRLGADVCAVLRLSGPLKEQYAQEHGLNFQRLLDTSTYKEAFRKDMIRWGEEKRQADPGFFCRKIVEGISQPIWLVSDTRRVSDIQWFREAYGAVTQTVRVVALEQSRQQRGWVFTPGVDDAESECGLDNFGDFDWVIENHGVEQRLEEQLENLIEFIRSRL
inactive: [16] 0.088 | [17] 0.02 | [2] 0.083 | [3] -0.055 | [5] -0.186 | [6] 0.333 | [12] 0.057 | [8] -0.203 | [18] -0.214 | [19] -0.064 | [9] -0.308 | [20] -0.139 | [10] -0.098 | [15] -0.025
active: [4] -0.705

PCBP2 (UniProt F8VZX2)
inactive: [1] -0.273 | [2] 0.234 | [3] -0.147 | [6] 0.065 | [7] -0.107 | [11] -0.124 | [12] 0.029 | [18] 0.029 | [19] -0.112 | [9] -0.144 | [20] 0.049 | [10] -0.022 | [13] -0.196 | [15] -0.153

PSD3 (UniProt Q9NYI0)
inactive: [1] 0.071 | [2] -0.047 | [7] -0.02 | [11] -0.075 | [18] -0.117 | [19] 0.029 | [20] 0.014 | [10] -0.002 | [13] 0.071 | [14] -0.062 | [15] -0.035

PTP4A3 (UniProt O75365)
Chain of UniProt O75365 (O75365 whole entry, looked up): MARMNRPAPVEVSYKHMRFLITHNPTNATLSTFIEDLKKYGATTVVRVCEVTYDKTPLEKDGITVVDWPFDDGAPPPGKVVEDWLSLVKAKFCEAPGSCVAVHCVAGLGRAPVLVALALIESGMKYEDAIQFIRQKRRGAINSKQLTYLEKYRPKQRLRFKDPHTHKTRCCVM
inactive: [12] 0.162

PCNX1 (UniProt Q96RV3)
inactive: [17] 0.257 | [5] 0.071 | [12] -0.112 | [18] 0.007 | [19] 0.009 | [20] 0 | [14] 0.305 | [15] -0.019

PRKD2 (UniProt M0R346)
inactive: [16] -0.025 | [17] 0.241 | [4] 0.109 | [12] -0.147 | [8] -0.136

PEX5 isoform 4 (UniProt P50542)
inactive: [16] -0.091 | [17] -0.016 | [2] 0.15 | [3] -0.379 | [5] -0.013 | [6] -0.047 | [11] -0.078 | [9] 0.139 | [10] 0.219 | [13] -0.078

PLCXD1 (UniProt Q9NUJ7)
inactive: [11] -0.145 | [13] -0.099
active: [12] -0.642

PUF60 isoform 2 (UniProt Q9UHX1)
inactive: [2] -0.591 | [3] 0.163 | [5] 0.193 | [6] 0.04 | [11] 0.173 | [12] -0.089 | [9] -0.173 | [10] 0.043 | [13] -0.103 | [14] -0.159 | [15] -0.257

PIGH (UniProt Q14442)
Chain of UniProt Q14442 (Q14442 whole entry, looked up): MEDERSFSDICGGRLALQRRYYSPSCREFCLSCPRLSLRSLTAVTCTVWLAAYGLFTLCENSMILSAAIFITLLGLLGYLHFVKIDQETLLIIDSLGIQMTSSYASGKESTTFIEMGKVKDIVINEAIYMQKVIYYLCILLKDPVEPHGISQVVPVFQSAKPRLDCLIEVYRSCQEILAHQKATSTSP
inactive: [1] -0.037 | [17] -0.012 | [2] -0.179 | [3] -0.034 | [4] 0.036 | [5] 0 | [6] 0.04 | [7] -0.062 | [11] 0.033 | [12] -0.037 | [8] -0.01 | [9] -0.053 | [10] 0.099 | [13] 0.009 | [14] 0.056 | [15] 0.04
